# Reference: PubChem BioAssay AID757 (NMMLSC, 2007)
# Out of some 190,000 compounds screened, about 520 (0.27%) were called active. Not shown: some 2% with an inconclusive outcome.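 The calls were made as follows: active = GTP binding activity at least 20 points away from the 100% control level, either lower or higher; inconclusive = compound flagged as likely green fluorescent, judged across all proteins; inactive = the rest.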 This excerpt belongs to a sample that is enriched for actives.
# Target: Ras-related C3 botulinum toxin substrate 1 (Homo sapiens) (UniProt P63000)
# Test: compounds altering fluorescent GTP loading on wildtype Rac1 – biochemical, GST-Rac1 beads, flow cytometry, multiplex, primary screen (AID 757)
# Conditions: at 10 µM, actives lie on both sides, 0 = cold GTP competed, 100 = untreated
row,Compound,GTP binding activity (% of control)
1,CCc1nc(C)cn1S(=O)(=O)c1cc([N+](=O)[O-])ccc1Cl,96% (inactive)
2,COC(=O)c1cc2nc(-c3ccccc3)cc(C(F)(F)F)n2n1,99% (inactive)
3,CCN(CC)CCCNC(=O)Cn1cnc2sc(C)c(S(=O)(=O)N3CCN(c4ncccn4)CC3)c2c1=O,93% (inactive)
4,Cc1nc2ccc(NC(=S)N3CCC(C)CC3)cc2nc1C,100% (inactive)
5,Cn1cnnc1SCc1nnc(-c2ccccc2Br)o1,87% (inactive)
6,CCOC(=O)Cc1ncccc1C(=O)Nc1ccc(OC)cc1,100% (inactive)
7,COC(=O)Cn1cc(/C=C/[N+](=O)[O-])c2ccccc21,93% (inactive)
8,Cn1ncc(N2CCN(S(=O)(=O)c3ccc(Br)cc3)CC2)c(Cl)c1=O,99% (inactive)
9,O=C(c1ccc(N2CCOCC2)c([N+](=O)[O-])c1)N1CCN(S(=O)(=O)c2cccs2)CC1,96% (inactive)
10,COc1cccc(CN(C)CC(=O)NCc2ccccc2Cl)c1OC,98% (inactive)
11,CCc1ccc(C(=O)OCC(=O)NCC(F)(F)F)cc1,98% (inactive)
12,O=C(C1CCCN1S(=O)(=O)c1ccc(Br)cc1)N1CCOCC1 (stereo unspecified),97% (inactive)
13,CCOC(=O)c1sc(NC(=O)c2cc(S(=O)(=O)N3CCOCC3)ccc2C)nc1C,102% (inactive)
14,COCCn1c(C)cc(C(=O)CSc2nc3ccccc3c(=O)n2C(C)COC)c1C (stereo unspecified),97% (inactive)
15,Cc1cccc(NC(=O)CSc2nc3[nH]ncc3c(=O)[nH]2)c1,97% (inactive)
16,C/C(=N\OC(=O)c1ccccc1)c1c(C)nc2cc(C)ccn12,85% (inactive)
17,CNC(=S)Nc1ccc([N+](=O)[O-])cc1,101% (inactive)
18,CCc1ccccc1NC(=O)CN(c1ccc(OC)cc1OC)S(=O)(=O)c1ccccc1[N+](=O)[O-],100% (inactive)
19,CC1(C)CN=C(N2CCN(c3ncnc4sc5c(c34)CCCC5)CC2)S1,99% (inactive)
20,O=C(/C=C\c1cn(-c2ccccc2)nc1-c1cccs1)N1CCOCC1,106% (inactive)
21,COc1ccc(C)cc1NC(=S)Nc1ccccc1SC,100% (inactive)
22,Cc1ccc(CSc2nc3[nH]ncc3c(=O)[nH]2)cc1,77% (active)
23,CN(C(=O)COc1ncnc2c1cnn2-c1ccccc1)C1CCCCC1,102% (inactive)
24,COCCN1C(=O)c2oc3c(C)cc(C)cc3c(=O)c2C1c1cccc(O)c1 (stereo unspecified),104% (inactive)
25,Cc1nn(CC(=O)Nc2ccc3c(c2)OCO3)c(C)c1[N+](=O)[O-],100% (inactive)
26,COc1ccc(C2(CNC(=O)C(c3ccccc3)c3ccccc3)CCOCC2)cc1OC,123% [activator] (active)
